Shown are actives, neighbours in structure and some others; about 6.5% of the full set was active somewhere.
VACV Venus inh: qHTS for Stage-Specific Inhibitors of Vaccinia Orthopoxvirus: Venus Reporter Primary qHTS | Vaccinia virus Venus reporter expression, fluorescence | Potency, µM (series often up to 36.5 µM), most hits filed as inhibitors | 330,000 compounds, 0.46% hits; calls by dose curve; tested in A549 cells; note: nearly all actives have a fitted effect of over 30% in size
VACV mCherry inh: qHTS for Stage-Specific Inhibitors of Vaccinia Orthopoxvirus: mCherry Reporter Primary qHTS. Vaccinia virus mCherry reporter infection, fluorescence. 310,000 compounds, 0.63% hits. Potency, µM (doses to about 36.5 µM), hits mostly inhibitors; calls by dose curve; tested in A549 cells; note: nearly all actives have a fitted effect of over 35% in size
FMDV antiviral: High Throughput Screening for Foot and Mouth Disease Virus Antivirals; FMDV antiviral cell-based qHTS; Potency, µM (series often up to 57.9 µM), usual class: inhibitors; 410,000 compounds, 1.2% hits; AID 1159524, 2015; calls by dose curve; tested in HEK293T cells; note: read-out not given here; nearly all actives have a fitted effect of over 45% in size
Marburg entry inh: qHTS for inhibitors of binding or entry into cells for Marburg Virus; AID 540276, 2011; Marburg virus pseudotyped entry inhibition, cell reporter; 300,000 compounds, 1.8% hits; Potency, µM (series often up to 37.8 µM), actives largely listed as inhibitors; calls by dose curve; tested in HEK293 cells
LASV entry inh: qHTS for Inhibitors of binding or entry into cells for Lassa Virus. Potency, µM (series often up to 37.9 µM), usual class: inhibitors. AID 540256, 2011. 300,000 compounds, 1.2% hits. Lassa virus pseudotype entry inhibition, cell reporter; calls by dose curve; tested in HEK293 cells; note: nearly all actives have a fitted effect of over 50% in size
HCMV inh: qHTS Assay for inhibitors of the human cytomegalovirus (HCMV); HFF cells, HCMV-luciferase reporter, 72 h; hits give low values; 410,000 compounds, 4.5% hits; activity change, negative = inhibition, % at 57.5 µM; in the data active = activity change below about -60%; inconclusive = no clear call, values can overlap the other calls; inactive = above about -39%
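HFF cells seeded 16 h at 37C, treated with compounds, infected with luciferase-reporter HCMV at MOI 1 PFU/cell; luciferase read at 72 h post infection, normalized to buffer-only and Salinomycin controls.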
Of the large screens only hits and unclear results are named; the others gave an inactive call; ! = not active in a repeat.

CC(=O)c1cccc(NC(=O)/C=C/c2ccc([N+](=O)[O-])s2)c1	FMDV antiviral inconclusive, Marburg entry inh inconclusive, LASV entry inh 7.1µM, HCMV inh -96
CCn1c(-c2ccccc2F)nc2cc(NC(C)=O)cc(C(=O)NCC3CCOCC3)c21	none (no result: Marburg entry inh, LASV entry inh, HCMV inh)
O=C(N/N=C/c1ccccc1)c1ccc2c(c1)OCO2	HCMV inh inconclusive (no result: VACV Venus inh, VACV mCherry inh, Marburg entry inh, LASV entry inh)
COc1ccc(NC(=O)CN2C(=O)COc3ccc(S(=O)(=O)Nc4ccccc4)cc32)cc1	none (no result: Marburg entry inh)
Cc1cccc2cc(CN(Cc3cccs3)Cc3nnnn3Cc3ccccc3)c(=O)[nH]c12	VACV Venus inh inconclusive, Marburg entry inh 16µM, LASV entry inh inconclusive, HCMV inh inconclusive (no result: FMDV antiviral)
CCCCc1nn2c(=O)cc(COC(=O)c3ccccc3NC(=O)c3cccc(C)c3)nc2s1	none (no result: Marburg entry inh)
N[C@@H](CSS(=O)(=O)O)C(=O)O	none (no result: Marburg entry inh, LASV entry inh, HCMV inh)
COc1cccc(/C=C/c2cnc3ccccc3n2)c1OC	none (no result: FMDV antiviral, Marburg entry inh, LASV entry inh, HCMV inh)
CC(=NNC(=S)N1CC2CCC(CC2)C1)c1ccccn1	VACV Venus inh inconclusive, VACV mCherry inh inconclusive, HCMV inh -99.6 (no result: Marburg entry inh, LASV entry inh)
COc1ccc(CN2CCCC(c3nc(-c4ccncc4)ncc3-c3ccccc3)C2)cc1OC (configuration not stated)	none (no result: Marburg entry inh, LASV entry inh, HCMV inh)
c1ccc(NC2C(c3ccccc3)=Nc3ccccc3-n3nnnc32)cc1 (configuration not stated)	none (no result: VACV Venus inh, VACV mCherry inh, FMDV antiviral, Marburg entry inh, LASV entry inh)
O=C(N/N=C/c1cc([N+](=O)[O-])ccc1O)C1CCCCC1	Marburg entry inh inconclusive, LASV entry inh inconclusive, HCMV inh -66.3
COc1cccc(CNC(=O)c2c(OC)cc(=O)n3c2CCN(C(=O)c2ccc(C)cc2C)CC3)c1	none (no result: Marburg entry inh, LASV entry inh, HCMV inh)
CCN(CC)c1nc2c(S(=O)(=O)c3ccccc3)nnn2c2ccc(Cl)cc12	VACV Venus inh inconclusive, VACV mCherry inh inconclusive, Marburg entry inh inconclusive, HCMV inh -76 (no result: LASV entry inh)
Cc1cc(NC(=O)CN2C(=O)c3cccnc3Sc3ccccc32)ccc1Br	VACV Venus inh inconclusive, LASV entry inh inconclusive (no result: Marburg entry inh)
Fc1ccccc1N=C1NN=C(c2ccccc2)CS1	VACV Venus inh inconclusive, Marburg entry inh 11.2µM, LASV entry inh inconclusive, HCMV inh -98.1
COc1ccc(/C(C)=N/NC(=O)CNC(=O)/C=C\c2ccccc2)c(OC)c1	HCMV inh -85.9 (no result: VACV Venus inh, VACV mCherry inh, Marburg entry inh, LASV entry inh)
Cc1ccc(CNc2nc3ccccc3s2)s1	VACV Venus inh inconclusive, Marburg entry inh inconclusive, LASV entry inh 6.31µM (no result: VACV mCherry inh)
CCc1ccc(NC(=O)CSc2ncc(S(=O)(=O)c3cc(C)ccc3C)c(=O)[nH]2)cc1	none (no result: LASV entry inh)
CC(C)c1oc(=O)cc2c1[C@@H](O)[C@H]1OC(=O)[C@@]3(C)CC[C@@H](O)[C@@]2(C)C13 (some centres not stated)	VACV Venus inh 3.98µM, VACV mCherry inh inconclusive, FMDV antiviral inconclusive, Marburg entry inh inconclusive, LASV entry inh inconclusive, HCMV inh -96.8
O=S(=O)(NCC1CCCO1)c1ccc(-c2ccc(Cl)cc2)cc1 (configuration not stated)	Marburg entry inh inconclusive, LASV entry inh inconclusive, HCMV inh -60
COc1ccc(Cc2noc(-c3ccccc3)n2)cc1OC	HCMV inh inconclusive (no result: Marburg entry inh, LASV entry inh)
Cn1nc(C(C)(C)C)cc1C(=O)NCc1cc(F)cc2c1OCOC2	FMDV antiviral 13µM, HCMV inh -72 (no result: VACV Venus inh, VACV mCherry inh, Marburg entry inh, LASV entry inh)
C[C@H](NC(=O)c1nc[nH]c1C(=O)NCCCCCNC(=O)OC(C)(C)C)c1ccccc1	VACV Venus inh inconclusive, VACV mCherry inh inconclusive, FMDV antiviral 40µM (no result: Marburg entry inh, LASV entry inh)
C[C@@H]1C=CC(=O)O[C@@H]1c1ccc(Cl)cc1	VACV Venus inh 3.5µM, VACV mCherry inh inconclusive, FMDV antiviral 28µM, HCMV inh -92 (no result: Marburg entry inh, LASV entry inh)
Cc1c(CCOC(=O)C23CC4CC(CC(C)(C4)C2)C3)sc[n+]1Cc1ccccc1	FMDV antiviral 16µM, Marburg entry inh inconclusive, LASV entry inh inconclusive (no result: VACV Venus inh, VACV mCherry inh)
COc1ccc(CNC(=S)NCc2ccc(F)cc2)cc1OC	HCMV inh -63
C[C@@H]1O[C@H](O[C@H]2C[C@@H](O)[C@]3(CO)[C@H]4[C@H](O)C[C@]5(C)[C@@H](C6=CC(=O)OC6)CC[C@@]5(O)[C@H]4CC[C@]3(O)C2)[C@@H](O)[C@H](O)[C@H]1O	Marburg entry inh 0.0651µM (no result: VACV Venus inh, VACV mCherry inh, FMDV antiviral, LASV entry inh, HCMV inh)
Cc1ccc(/C=N/Nc2ncc(Cl)cc2Cl)s1	Marburg entry inh inconclusive, LASV entry inh inconclusive, HCMV inh -64
COc1ccc(NC(=O)/C(C#N)=C/c2c(C)nn(-c3ccc(F)cc3)c2Cl)cc1Cl	FMDV antiviral inconclusive
O=S(=O)(c1cccc2ccccc12)N1CCN(c2nc(-c3cccs3)nc3ccccc23)CC1	none (no result: FMDV antiviral, Marburg entry inh, LASV entry inh, HCMV inh)
COc1ccc2cc(CN(Cc3cccnc3)Cc3nnnn3Cc3ccccc3)c(=O)[nH]c2c1	LASV entry inh inconclusive (no result: FMDV antiviral)
O=C(c1ccc([N+](=O)[O-])cc1)N(c1ccccn1)c1ccccn1	none
Cc1ccc(S(=O)c2ccc([N+](=O)[O-])c3nonc23)cc1 (configuration not stated)	VACV mCherry inh inconclusive, FMDV antiviral inconclusive, HCMV inh -95.0 (no result: Marburg entry inh, LASV entry inh)
CO[C@H](C1CCCCC1)[C@H](C)/C=C/CC(=O)OCCCc1ccccc1	none (no result: VACV Venus inh, VACV mCherry inh, FMDV antiviral, LASV entry inh, HCMV inh)
O=[N+]([O-])c1ccc(Cl)c([N+](=O)[O-])c1	VACV mCherry inh inconclusive, FMDV antiviral inconclusive, HCMV inh -74 (no result: Marburg entry inh, LASV entry inh)
Cc1cccnc1-c1cccc2c1OC(CNC(=O)/C=C/c1cccs1)C2 (configuration not stated)	none (no result: Marburg entry inh, LASV entry inh, HCMV inh)
CCCN1CNc2c(c(=O)[nH]c(=S)n2CCc2cc(C)ccc2C)C1	none (no result: FMDV antiviral, Marburg entry inh, LASV entry inh, HCMV inh)
Cc1ccc(CNC(=O)C(C(C)C)N2Cc3ccccc3C2=O)cc1 (configuration not stated)	none (no result: Marburg entry inh)
CCOc1cc(/C=C2\SC(=N)N(c3nccs3)C2=O)ccc1OCCN1CCOCC1	VACV Venus inh inconclusive, VACV mCherry inh 11.2µM, FMDV antiviral inconclusive, Marburg entry inh inconclusive, LASV entry inh inconclusive, HCMV inh -70.1
Cn1c(=O)c(-c2cccs2)nc2cnc(N3CCNCC3)nc21	none (no result: VACV Venus inh, VACV mCherry inh, Marburg entry inh, LASV entry inh, HCMV inh)
CNC(=O)/C(C#N)=C1\SC(Cc2ccc(F)cc2)C(=O)N1c1ccccc1C (configuration not stated)	none (no result: VACV Venus inh, VACV mCherry inh, Marburg entry inh, LASV entry inh)
CN(N=Cc1ccc([N+](=O)[O-])cc1)c1ccccn1	HCMV inh -70 (no result: Marburg entry inh, LASV entry inh)
CSc1nnc(NC(=O)c2cc(=O)c3cc(C)cc(C)c3o2)s1	none
COc1cccc(CNC(=O)c2c(OC)cc(=O)n3c2CCN(C(=O)C2CC24CCCCC4)CC3)c1 (configuration not stated)	none (no result: Marburg entry inh, LASV entry inh, HCMV inh)
O=[N+]([O-])c1ccc(N=Nc2c(Cl)cc(O)cc2Cl)cc1	VACV Venus inh inconclusive, VACV mCherry inh inconclusive, FMDV antiviral inconclusive, HCMV inh -100 (no result: Marburg entry inh, LASV entry inh)
Cn1cc(Cl)c(C(=O)Nc2nc3ccccc3s2)n1	Marburg entry inh 8.2µM, LASV entry inh inconclusive (no result: FMDV antiviral)
COc1ccc2cc1Oc1ccc(cc1)C[C@H]1c3cc(c(OC)cc3CCN1C)Oc1c(OC)c(OC)cc3c1[C@@H](C2)N(C)CC3	HCMV inh -66.5 (no result: Marburg entry inh, LASV entry inh)
Cc1ccc(-n2c(C)nc3c(cnn3-c3ccc(F)cc3)c2=O)cc1C	FMDV antiviral inconclusive
CCOP(=O)(OCC)c1c2c(cc3ccc(Cl)cc13)CCC2	none (no result: VACV Venus inh, VACV mCherry inh, FMDV antiviral, Marburg entry inh, LASV entry inh)
C1CCC2(CC1)C1=C(CCCC1)Nc1nnnn12	HCMV inh -93 (no result: VACV Venus inh, VACV mCherry inh)
CCC(C)Sc1cc(-c2nc3ccccn3c2NC2CCCCC2)ccc1OC (configuration not stated)	VACV Venus inh inconclusive, VACV mCherry inh inconclusive, FMDV antiviral inconclusive, HCMV inh -88! (no result: Marburg entry inh, LASV entry inh)

High-throughput results as filed in PubChem BioAssay.
